# Experimental data: PubChem BioAssay (NCATS)
# For some of these results: Measured potencies and affinities stand elsewhere. The source made the active and inactive calls.
# Experiments:
# [1] = Ebola virus entry assay, green fluorescence channel
# [2] = Ebola virus entry assay, blue channel fluorescence
# [3] = qHTS profiling of the MIPE4 collection as inhibitors of Plasmodium falciparum (3D7) proliferation (AID 743344);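 also: scaled between DMSO vehicle wells and 0.29 µM artemisinin as full inhibition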; conditions: P. falciparum 3D7 in erythrocytes, SYBR Green DNA fluorescence, 72 h; at 28.5 µM (top of the series) unless noted
# Procedure, shortened: (§1)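 Parasite DNA was quantified by SYBR Green I fluorescence (ex 485, em 535 nm) after overnight lysis in saponin/Triton buffer at room temperature. Cultures at 0.3% parasitemia and 2.5% hematocrit were first exposed to compound for 72 h at 37 C; signals were normalised to artemisinin (0.29 uM) and vehicle wells.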
# [4] = qHTS profiling of the MIPE4 collection as inhibitors of Plasmodium falciparum (DD2) proliferation (AID 743345); conditions: P. falciparum Dd2 in erythrocytes, SYBR Green DNA, 72 h; at 28.5 µM (top of the series) unless noted
# Procedure, shortened: as §1
# [5] = qHTS profiling of the MIPE4 collection as inhibitors of Plasmodium falciparum (DD2) proliferation (Rep 2) (AID 743346); conditions: P. falciparum Dd2 in erythrocytes, SYBR Green DNA, 72 h; at 28.5 µM (top of the series) unless noted
# Procedure, shortened: as §1
# [6] = qHTS profiling of the MIPE4 collection as inhibitors of Plasmodium falciparum (HB3) proliferation (AID 743347);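 also: plate controls were DMSO vehicle wells for no effect and artemisinin wells for full effect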; conditions: P. falciparum HB3 in erythrocytes, SYBR Green DNA, 72 h; at 28.5 µM (top of the series) unless noted
# Procedure, shortened: as §1
# [7] = Ebola virus entry assay, blue channel fluorescence; remark: listed apart in the source
# [8] = Ebola virus entry assay, green fluorescence channel; remark: listed apart in the source
# [9] = Ebola virus entry assay, ratio channel readout
# For efficacy in this document: 0% is about no effect.
structure (smiles),measurement,setting,value
CN1CCN(CC(=O)N2c3ccccc3C(=O)Nc3cccnc32)CC1,efficacy,[1],-20.7% (inactive)
same,outcome,[2],inactive
Cc1cccc(C)c1NC(=O)CC12CCCN1CCC2,efficacy,[1],-14.9% (inactive)
same,outcome,[2],inactive
CN1C(C(=O)Nc2ccccn2)=C(O)c2sccc2S1(=O)=O,efficacy,[1],-30.7% (inactive)
same,outcome,[2],inactive
CC(=O)Oc1ccc(C)cc1,efficacy,[1],12.2% (inactive)
same,outcome,[2],inactive
CN1C[C@@H]2C[C@H]1CN2c1cc2c(cc1F)c(=O)c(C(=O)O)cn2C1CC1,efficacy,[1],18.4% (inactive)
same,outcome,[2],inactive
CC(C)c1cccc(C(C)C)c1O,"parasite growth, % of DMSO control",[3],89.1%
same,"parasite growth remaining, % of DMSO control (lower = more inhibition)",[4],102%
same,"parasite growth, % of control (lower = inhibition)",[5],85.1%
same,"growth, % of control",[6],103%
same,efficacy,[1],-18.5% (inactive)
same,outcome,[2],inactive
NC(=O)CC[C@@H]1NC(=O)[C@H](Cc2ccccc2)NC(=O)[C@H](Cc2ccc(O)cc2)NC(=O)[C@@H](N)CSSC[C@@H](C(=O)N2CCC[C@H]2C(=O)N[C@@H](CCCN=C(N)N)C(=O)NCC(N)=O)NC(=O)[C@H](CC(N)=O)NC1=O,outcome,[7],inactive
same,outcome,[8],inactive
CC(=O)CC(c1ccccc1)c1c(O)c2ccccc2oc1=O (stereo not drawn),"parasite growth, % of DMSO control",[3],71.1%
same,"parasite growth remaining, % of DMSO control (lower = more inhibition)",[4],93.4%
same,"parasite growth, % of control (lower = inhibition)",[5],69.5%
same,"growth, % of control",[6],84.4%
same,efficacy,[1],-35.3% (inactive)
CCC1(c2ccc(N)cc2)CCC(=O)NC1=O (stereo not drawn),"parasite growth, % of DMSO control",[3],89%
same,"parasite growth remaining, % of DMSO control (lower = more inhibition)",[4],103%
same,"parasite growth, % of control (lower = inhibition)",[5],117%
same,"growth, % of control",[6],101%
same,efficacy,[1],-15.9% (inactive)
COc1ccc2cccc(CCNC(C)=O)c2c1,efficacy,[1],-16.7% (inactive)
same,outcome,[2],inactive
CN1C(=O)COc2c(C(=O)NC3CN4CCC3CC4)cc(Cl)cc21 (stereo not drawn),"parasite growth, % of DMSO control",[3],98.1%
same,"parasite growth remaining, % of DMSO control (lower = more inhibition)",[4],78.2%
same,"parasite growth, % of control (lower = inhibition)",[5],95.9%
same,"growth, % of control",[6],86.6%
same,efficacy,[1],-18% (inactive)
CCOC(=O)c1ccc(N)cc1,efficacy,[1],26.1% (inactive)
same,outcome,[2],inactive
Cc1cc(CC(=O)O)c(C)n1-c1ccc(Cl)cc1,efficacy,[1],41.9% (inactive)
same,outcome,[2],inactive
COC(=O)c1ccc(O)cc1,efficacy,[1],13.3% (inactive)
same,outcome,[2],inactive
Cc1cc(C(C#N)c2ccc(Cl)cc2)c(Cl)cc1NC(=O)c1cc(I)cc(I)c1O (stereo not drawn),efficacy,[1],-32.3% (inactive)
same,outcome,[2],inactive
CCN(CC)CC#CCOC(=O)C(O)(c1ccccc1)C1CCCCC1 (stereo not drawn),outcome,[7],inactive
same,outcome,[8],inactive
same,outcome,[9],inactive
CC(=O)N=c1sc(S(N)(=O)=O)nn1C,outcome,[7],inactive
same,outcome,[8],inactive
same,outcome,[9],inactive
CO/N=C(\C(=O)N[C@@H]1C(=O)N2C(C(=O)O)=CCS[C@H]12)c1csc(N)n1,outcome,[7],inactive
same,outcome,[8],inactive
same,outcome,[9],inactive
Nc1nc(Cl)nc2c1ncn2[C@H]1C[C@H](O)[C@@H](CO)O1,outcome,[7],inactive
same,outcome,[8],inactive
same,outcome,[9],inactive
C=C1[C@H](CO)[C@@H](O)C[C@@H]1n1cnc2c(=O)[nH]c(N)nc21,outcome,[7],inactive
same,outcome,[8],inactive
same,outcome,[9],inactive
